# Measured values from PubChem BioAssay (NCATS).
# Records with an inconclusive call do not appear. Unmarked numbers belong to inactive results. Activity calls are given as the source filed them. Calls come from the whole dose curve; as a rule, active = well fitted curve in the direction sought with a large enough effect; inconclusive = small, poorly fitted or top-dose-only effect, or another doubt; inactive = no such curve, though single readings can be large; an effect the other way counts as inactive or inconclusive.
# Legend:
# [1] = BET inhibitor-based combinations targeting novel dependencies in MECOM-rearranged (r) AML: SET-2 cell line (AID 2202231); settings: SET-2 AML cells viability, CellTiter-Glo luminescence, 48 h; viability: stronger effect = lower value, concentration not given here; note: nearly all actives have a fitted effect of over 35% in size;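 for viability: plate controls were DMSO treated cells for no effect and wells without cells for full effect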
# In short: (§1)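 Cells were plated at 500 per well and exposed to an 11-point dose series of each drug for 48 hr. Viability was measured by CellTiter-Glo luminescence, normalized to DMSO and empty-well controls, and summarized as AUC and per-cell-line Z-AUC.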
# [2] = BET inhibitor-based combinations targeting novel dependencies in MECOM-rearranged (r) AML: OCI-AML3 cell line (AID 2202232); settings: Potency: OCI-AML3 viability; note: nearly all actives have a fitted effect of over 35% in size;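 for viability (% of control): series mostly up to about 46 µM; plate controls were DMSO vehicle wells for no effect and wells without cells for full effect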
# In short: as §1
# [3] = BET inhibitor-based combinations targeting novel dependencies in MECOM-rearranged (r) AML: MV-4-11 cell line (AID 2202233); note: nearly all actives have a fitted effect of over 45% in size;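 for viability, % of control: plate controls were DMSO for no effect and blank wells for full effect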
# In short: (§2)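 Activity is given as area under the curve and as Z-AUC, mean-centred within each cell line. It comes from 11-point dose curves normalized to DMSO and empty wells. CellTiter-Glo luminescence was read after 48 hr drug exposure of 500 cells/well.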
# [4] = BET inhibitor-based combinations targeting novel dependencies in MECOM-rearranged (r) AML: HNT-34 cell line (AID 2202234); note: nearly all actives have a fitted effect of over 35% in size;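 for viability (% of control): plate controls were vehicle wells for no effect and cell-free wells for full effect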
# In short: as §2
# [5] = BET inhibitor-based combinations targeting novel dependencies in MECOM-rearranged (r) AML: AML-191 cell line (AID 2202236; note: nearly all actives have a fitted effect of over 35% in size;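 for viability (% of control): plate controls were vehicle wells for no effect and wells without cells for full effect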)
# In short: as §1
# [6] = BET inhibitor-based combinations targeting novel dependencies in MECOM-rearranged (r) AML: AML-194 cell line (AID 2202237; note: nearly all actives have a fitted effect of over 40% in size;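 for viability (% of control): plate controls were vehicle wells for no effect and wells without cells for full effect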)
# In short: as §1
# [7] = BET inhibitor-based combinations targeting novel dependencies in MECOM-rearranged (r) AML: UCSD-AML1 cell line (AID 2202235); note: nearly all actives have a fitted effect of over 40% in size;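 for viability (% of control): series mostly up to about 46 µM; plate controls were DMSO vehicle wells for no effect and blank wells for full effect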
# In short: as §2
# Potency is the fitted concentration of half-maximal effect.
smiles,measurement,setting,value
Cc1c[nH]c2nc(Nc3ccc(N4CCN(C)CC4)c(F)c3)nc(-c3cccc(CC#N)c3)c12,Potency,[1],2.63 µM (active)
same,Potency,[2],2.95 µM (active)
same,Potency,[3],0.0332 µM (active)
same,Potency,[4],0.662 µM (active)
same,Potency,[5],0.742 µM (active)
same,Potency,[6],0.833 µM (active)
CNc1ncc2cc(-c3cc(NC(=O)NCCC(C)(C)C)c(F)cc3C)c(C)nc2n1,Potency,[1],2.35 µM (active)
same,Potency,[2],0.662 µM (active)
same,Potency,[3],0.468 µM (active)
same,Potency,[7],1.05 µM (active)
CC1(C)S[C@H]2[C@H](NC(=O)[C@@H](N)c3ccc(O)cc3)C(=O)N2[C@H]1C(=O)O,viability,[1],99.7%
same,Potency,[2],inactive
same,Potency,[3],inactive
same,Potency,[4],inactive
same,Potency,[5],inactive
same,Potency,[6],inactive
CSc1ccc(C(=O)/C=C/c2cc(C)c(OC(C)(C)C(=O)O)c(C)c2)cc1,Potency,[1],34 µM (active)
same,Potency,[2],30.3 µM (active)
same,Potency,[3],6.05 µM (active)
same,Potency,[7],inactive
NC(=O)C1=C(O)[C@@]2(O)C(=O)C3=C(O)c4c(O)cccc4C[C@H]3C[C@H]2CC1=O,Potency,[1],4.68 µM (active)
same,Potency,[2],3.72 µM (active)
same,Potency,[3],9.34 µM (active)
same,Potency,[4],8.33 µM (active)
same,Potency,[5],7.42 µM (active)
same,Potency,[6],10.5 µM (active)
O=S(=O)(Nc1ccc(-c2cccnc2)c2cccnc12)c1cccc(C(F)(F)F)c1,Potency,[1],10.5 µM (active)
same,Potency,[2],7.42 µM (active)
same,Potency,[3],7.42 µM (active)
same,Potency,[4],4.17 µM (active)
same,Potency,[5],5.9 µM (active)
same,Potency,[6],7.42 µM (active)
COc1ccc(S(=O)(=O)N2CCc3cccc(-c4ccncc4)c32)cc1,Potency,[1],1.66 µM (active)
same,Potency,[2],1.05 µM (active)
same,Potency,[3],1.18 µM (active)
same,Potency,[7],1.18 µM (active)
same,Potency,[5],1.05 µM (active)
N#CC(c1ccnc(NCCc2cccnc2)n1)c1nc2ccccc2s1 (stereo not drawn),Potency,[1],18.6 µM (active)
same,Potency,[2],18.6 µM (active)
same,Potency,[3],6.61 µM (active)
same,Potency,[4],14.8 µM (active)
same,Potency,[5],16.6 µM (active)
same,Potency,[6],18.6 µM (active)
CCCCCCCOc1ccc(CCC(N)(CO)CO)cc1C(F)(F)F,Potency,[1],18.6 µM (active)
same,Potency,[2],16.6 µM (active)
same,Potency,[3],14.8 µM (active)
same,Potency,[4],14.8 µM (active)
same,Potency,[5],18.6 µM (active)
same,Potency,[6],14.8 µM (active)
O=[N+]([O-])c1ccc(O)c2ncccc12,Potency,[1],16.6 µM (active)
same,Potency,[2],14.8 µM (active)
same,Potency,[3],13.2 µM (active)
same,Potency,[4],7.42 µM (active)
same,Potency,[5],8.33 µM (active)
same,Potency,[6],9.34 µM (active)
C=CC(=O)N1CCC(CNc2ncnc(N)c2-c2ccc(Oc3ccccc3)cc2)CC1,viability,[1],101%
same,Potency,[2],16.6 µM (active)
same,Potency,[3],13.2 µM (active)
same,Potency,[7],inactive
CC(/C=C1\SC(=S)N(CC(=O)O)C1=O)=C\c1ccccc1,viability,[1],113%
same,Potency,[2],inactive
same,Potency,[3],inactive
same,Potency,[4],inactive
same,Potency,[5],inactive
same,Potency,[6],inactive
COc1ccc2c(c1)c(C1=C(c3c[nH]c4ccccc34)C(=O)NC1=O)cn2CCCN(C)C,Potency,[1],23.5 µM (active)
same,Potency,[2],20.9 µM (active)
same,Potency,[3],0.372 µM (active)
same,Potency,[4],16.6 µM (active)
same,Potency,[5],23.5 µM (active)
same,Potency,[6],23.5 µM (active)
CC[C@@]1(O)C(=O)OCc2c1cc1n(c2=O)Cc2c-1nc1ccccc1c2CCNC(C)C,Potency,[1],0.0166 µM (active)
same,Potency,[2],0.0047 µM (active)
same,Potency,[3],0.0042 µM (active)
same,Potency,[4],0.0037 µM (active)
same,Potency,[5],0.0118 µM (active)
same,Potency,[6],0.0132 µM (active)
CC(C)Cc1ccc([C@@H](C)C(=O)NS(C)(=O)=O)cc1,viability,[1],112%
same,Potency,[2],inactive
same,Potency,[3],inactive
same,Potency,[4],inactive
same,Potency,[5],inactive
same,Potency,[6],inactive
O=C(O)CNC(=O)c1nc(Cl)c2ccccc2c1O,viability,[1],122%
same,Potency,[2],inactive
same,Potency,[3],inactive
same,Potency,[4],inactive
same,Potency,[5],inactive
same,Potency,[6],inactive
O=C(O)c1cccnc1,viability,[1],118%
same,Potency,[2],inactive
same,Potency,[3],inactive
same,Potency,[4],inactive
same,Potency,[5],inactive
same,Potency,[6],inactive
Cc1[nH]cnc1CN1CCN(C(=O)N[C@@H](CC(C)C)C(=O)O)[C@@H](Cc2ccccc2)C1=O,viability,[1],123%
same,Potency,[2],6.61 µM (active)
same,Potency,[3],inactive
same,Potency,[4],inactive
same,Potency,[6],inactive
C/C(=N\NC(=O)c1cccc(S(=O)(=O)N2CCOCC2)c1)c1cc(Cl)ccc1O,Potency,[1],6.61 µM (active)
same,Potency,[2],1.86 µM (active)
same,Potency,[3],5.9 µM (active)
same,Potency,[4],2.95 µM (active)
same,Potency,[5],2.09 µM (active)
same,Potency,[6],4.17 µM (active)
Cn1cc(C[C@@H](N)C(=O)O)c2ccccc21,viability,[1],113%
same,viability (% of control),[2],111% [at 8.46 µM]
same,"viability, % of control",[3],103% [at 8.46 µM]
same,viability (% of control),[4],100% [at 8.46 µM]
same,viability (% of control),[5],110% [at 8.46 µM]
same,viability (% of control),[6],109% [at 8.46 µM]
COc1ccc(S(=O)(=O)Nc2cc(-c3csc(C#N)c3)ccc2C)cc1,Potency,[1],0.209 µM (active)
same,Potency,[2],0.148 µM (active)
same,Potency,[3],0.235 µM (active)
same,Potency,[7],0.148 µM (active)
same,Potency,[5],0.132 µM (active)
same,Potency,[6],0.332 µM (active)
